Hck-Nef inh: inhibitors of Nef-activated human Hck kinase, primary screen, biochemical, Z-Lyte FRET, 384-well, Hck-YEEI; Tyrosine-protein kinase HCK (Homo sapiens), P08631; Recombinant Hck-YEEI plus Nef, Z-Lyte FRET kinase assay; inhibition, % at 20 µM; 220,000 tested, 0.68% active;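 active means Hck-Nef kinase inhibition above about 50%, limit read from the data; inactive means inhibition below that limit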
LYPLA1 counter: LYPLA1 inhibitors, primary screen, counter-screen for PME1 inhibitor project, biochemical, fluorescence polarization, FP-Rh probe ABPP. 320,000 tested, 0.16% active. AID 2174, 2009. inhibition, % at 5.9 µM. recombinant LYPLA1;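 active means inhibition above the mean of all tested compounds plus 3 SD, set per campaign, cut at about 14% in these data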;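 further: inhibitors block serine hydrolase probe labeling of LYPLA1 so polarization falls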
Target sequence (O75608 whole entry, looked up): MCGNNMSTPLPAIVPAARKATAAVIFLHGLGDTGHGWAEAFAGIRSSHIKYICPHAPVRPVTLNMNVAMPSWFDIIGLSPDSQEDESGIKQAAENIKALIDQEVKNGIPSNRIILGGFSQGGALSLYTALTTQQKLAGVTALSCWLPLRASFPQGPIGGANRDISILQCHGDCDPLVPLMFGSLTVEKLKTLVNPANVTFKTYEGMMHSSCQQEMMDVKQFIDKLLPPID
Rin1-Abl PPI inh: inhibitors of Rin1-Abl protein binding, primary screen, biochemical, TR-FRET; 360,000 tested, 0.4% active; Tyrosine-protein kinase ABL1 (Homo sapiens) + Ras and Rab interactor 1 (Homo sapiens), …; inhibition, % at 7.35 µM; in the data active means inhibition above about 5%, passing the limit was not always enough
p97 inhibitor: inhibitors of human p97 ATPase, primary screen, biochemical | inhibition, % at 8 µM | 220,000 tested, 0.42% active | recombinant p97 ATPase, Kinase-Glo ATP luminescence, 3 h | Transitional endoplasmic reticulum ATPase (Homo sapiens), P55072; in the data active means inhibition above about 15%
PREPL inh: PREPL enzyme inhibitors, primary screen, biochemical, fluorescence polarization | recombinant PREPL, fluorescence polarization activity-based probe | inhibition, % at 5.96 µM | 320,000 tested, 0.68% active | AID 2751, 2010; in the data active means inhibition above about 43%
LYPLA2 counter: LYPLA2 inhibitors, primary screen, counter-screen for PME1 inhibitor project, biochemical, fluorescence polarization, FP-Rh probe ABPP; recombinant LYPLA2; 320,000 tested, 0.38% active; Acyl-protein thioesterase 2 (Homo sapiens), O95372; AID 2177, 2009; inhibition, % at 5.9 µM;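 active means inhibition above the screen-wide mean plus 3 SD, limit set per campaign, cut at about 26% in these data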
Target sequence (O95372 whole entry, looked up): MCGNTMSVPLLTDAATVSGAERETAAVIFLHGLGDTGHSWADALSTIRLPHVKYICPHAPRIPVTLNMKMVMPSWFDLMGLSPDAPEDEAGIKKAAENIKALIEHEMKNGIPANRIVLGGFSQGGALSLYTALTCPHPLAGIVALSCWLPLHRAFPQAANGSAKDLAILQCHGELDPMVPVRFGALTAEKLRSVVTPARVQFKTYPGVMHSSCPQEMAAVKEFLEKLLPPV
Rin1-Abl confirm: Rin1-Abl binding inhibitor retest, confirmation, biochemical, TR-FRET | 1,300 tested, 49% active | shares compounds with Rin1-Abl PPI inh | purified proteins | inhibition, % at 7.35 µM | AID 602124, 2011
GFP quencher: GFP fluorescence inhibitors and quenchers, artefact control for Rin1-Abl interaction inhibitor project, biochemical. shares compounds with Rin1-Abl PPI inh. inhibitors/quenchers counterscreen. inhibition, % at 6.75 µM. 1,300 tested, 8.5% active;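 further: ABL1-eGFP fusion protein alone without its partner RIN1-SBP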
GFP quench dose: GFP fluorescence inhibitors and quenchers, dose response, artefact control for Rin1-Abl interaction inhibitor project, biochemical. 230 tested, under 10 active. GFP fluorescence interference/quenching counterscreen. IC50, µM. shares compounds with Rin1-Abl PPI inh; call rule not given here;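 further: ABL1-eGFP fusion protein alone without its RIN1 binding partner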
Hits are given with their value; i = inactive; nt = no result shown; ! = not confirmed by another sample. This is a sample that favours compounds with a hit; in the whole collection about 1.7% have one here. Unless noted, no stated cut-off is given here; in the data, active means inhibition above about 6.5%; inactive means the rest.

SMILES | Hck-Nef inh | LYPLA1 counter | Rin1-Abl PPI inh | p97 inhibitor | PREPL inh | LYPLA2 counter | Rin1-Abl confirm | GFP quencher | others
Cc1ccccc1-c1nc(SCc2ccccn2)c2c(=O)n(C)c(=O)n(C)c2n1 | i | i | i | i | i | i | nt | nt
O=C(NCc1ccccc1)c1ccccc1Br | i | i | 7.8 | i | i | i | i | i
O=C(CCNC(=O)c1ccc(Cl)cc1)NNC(=O)c1ccc(F)cc1 | nt | nt | i | nt | nt | nt | nt | nt
CCOC(=O)c1oc2c(CN3CCN(C)CC3)c(O)c(CC)cc2c(=O)c1-c1nc2ccccc2s1 | nt | nt | i | nt | nt | nt | nt | nt
COc1cc(=O)[nH]c(SCC(=O)Nc2ccc3ccccc3c2)n1 | nt | i | 12.7 | nt | i | i | i | i
CN(CC(=O)Nc1ccc(N2CCOCC2)cc1)C(=O)CCCOc1ccc(Cl)cc1Cl | nt | i | 11.5 | nt | i | i | i | i
COc1cc(-n2c3nc4ccccc4nc3c3c(=O)n(Cc4ccco4)cnc32)cc(OC)c1OC | i | nt | nt | i | nt | nt | nt | nt
FC(F)(F)c1cnc(NNC(=S)Nc2ccccc2Cl)c(Cl)c1 | i | i | 5.7 | i | i | i | i | i
CCOC(=O)CCCCC(=O)c1[nH]c(=O)[nH]c1CN1CCOCC1 | i | i | 80 | i | i | i | 88 | i | GFP quench dose=i
Cc1cc(C(=O)CSCCCn2c(=O)[nH]c3ccccc32)c(C)n1C | i | i | i | i | i | i | nt | nt
O=C(Cn1ccc(NC(=O)OCc2ccccc2)nc1=O)NCCCN1CCCC1=O | nt | i | 11.7 | nt | i | i | 6.6 | i
Cc1ccc(NC(=O)COC(=O)Cc2c[nH]c3ccccc23)cc1F | nt | nt | 10 | nt | nt | nt | i | i
COc1cccc(N2CC(C(=O)Nc3ccc(C(=O)OC(C)C)cc3)CC2=O)c1 (stereo not given) | i | i | 17 | i | i | i | 14 | i
Cc1ccc(S(=O)(=O)N2CCN(C(=O)N3CCOCC3)CC2)cc1C | nt | i | i | nt | i | i | nt | nt
CC(C)(C)[C@@H]1CCC(=O)N(CC[C@H](Sc2ccc(Br)cc2)c2ccccc2)CC1 | nt | nt | i | nt | i | nt | nt | nt
COc1ccccc1CNc1nc(NCc2ccc(NC(C)=O)cc2)c2sccc2n1 | nt | nt | 10.2 | nt | nt | nt | 7.8 | i
Cn1c(=O)oc2cc(S(=O)(=O)N3CCCC(C(=O)Nc4nccs4)C3)ccc21 (stereo not given) | i | i | 11 | i | i | i | i | i
O=C(O)CC1(CC(=O)Nc2cccc(C(=O)O)c2)CCCC1 | nt | i | 8.0 | nt | i | i | i | i
CCOC(=O)CCCCC(=O)c1[nH]c(=O)[nH]c1C[n+]1ccc(C)cc1 | i | i | 23 | i | i | i | 30 | i | GFP quench dose=i
COc1ccc(-n2ncc3c(=O)n(CC(=O)NC(C)C)cnc32)cc1 | nt | i | i | nt | i | i | nt | nt
CCCCN(C(=O)C1CCN(C(=O)c2ccccc2C)CC1)c1c(N)n(CCCC)c(=O)[nH]c1=O | nt | i | i | nt | i | i | nt | nt
CCOc1ccc(Cl)cc1S(=O)(=O)N1CCC(C(=O)N2CCCC2)CC1 | nt | i | i | nt | i | i | nt | nt
COc1cccc(N2CCN(C(=O)c3ccc(Cl)c(NC4=NC5CS(=O)(=O)CC5S4)c3)CC2)c1 (stereo not given) | nt | i | i | nt | i | i | nt | nt
Cc1nn2c(-c3ccco3)nnc2c2ccccc12 | i | i | 10 | i | i | i | 14 | i
COc1cccc(NC(=O)c2ccccc2-c2ccccc2C(=O)O)c1 | nt | i | i | nt | i | i | nt | nt
SMILES | Hck-Nef inh | LYPLA1 counter | Rin1-Abl PPI inh | p97 inhibitor | PREPL inh | LYPLA2 counter | Rin1-Abl confirm | GFP quencher | others
COc1ccc(/[N+]([O-])=C/c2ccco2)cc1 | nt | i | i | nt | i | i | nt | nt
S=C(NCCN1CCCCC1)Nc1ccccc1 | i | i | 9.0 | i | i | i | i | i
O=C1CN(C(=O)COc2ccccc2)CCN1 | i | i | 8.5 | i | i | i | i | i
C[C@@H]1O[C@@H](Oc2c(-c3ccc(O)c(O)c3)oc3cc(O)cc(O)c3c2=O)[C@H](O)[C@H](O)[C@H]1O | nt | nt | 18! | nt | i | nt | 12 | i
COc1ccc2c(c1)NC1(O)c3ccccc3C(=O)C21O (stereo not given) | i | i | i | i | i | i | nt | nt
CCOc1ccc(S(=O)(=O)N2CCN(C(=O)CCC(=O)N3CCOCC3)CC2)cc1 | nt | i | 11 | nt | i | i | 11 | i
COc1ccc(C(=O)C2CCCN(Cc3cccn3-c3nccs3)C2)cc1OC (stereo not given) | i | i | 6.0 | i | i | i | i | i
Cn1cccc1CC(=O)NNC(=O)Nc1cccc(Cl)c1 | i | i | i | i | i | i | nt | nt
Cc1c(S(=O)(=O)N2CCN(C(=O)c3ccco3)CC2)c(=O)n(C)c(=O)n1C | i | i | 8.2 | i | i | i | i | i
COC(=O)C(NC(=O)CCc1nnc2ccc(N3CCCCC3)nn12)C(C)C (stereo not given) | nt | i | i | nt | i | i | nt | nt
Cc1ccc(S(=O)(=O)N2C[C@H]3[C@H]4C(=O)N(c5ccccc5)C(=O)[C@H]4CC(=O)[C@H]3[C@@H]2c2cccc3ccccc23)cc1 | nt | nt | 48 | nt | nt | nt | i | i
CCCn1c(N)c(C(=O)CSc2nncs2)c(=O)[nH]c1=O | nt | i | i | nt | i | i | nt | nt
O=C(CC1C[C@H](C(=O)N2CCOCC2)[C@@]2(CCC3CCCC3)c3[nH]c4ccccc4c3CCN2C1=O)NCC12CC3CC(CC(C3)C1)C2 (stereo not given in full) | nt | nt | i | nt | i | nt | nt | nt
Nc1ccc(C(=O)O)c(O)c1 | i | i | i | i | i | i | nt | nt
COc1ccccc1CN(C)C(=O)COC(=O)c1c(C)noc1C | nt | nt | i | nt | i | nt | nt | nt
O=C(CCC(=O)NC1CCCCC1)Nc1cccnc1 | nt | i | i | nt | i | i | nt | nt
CCc1c(C)c2ccc(O)c(CN3CCCC3)c2oc1=O | nt | nt | i | nt | nt | nt | nt | nt

Screens from PubChem.
